Results taken from PubChem BioAssay AID743245 (National Center for Advancing Translational Sciences (NCATS), 2014).
The other results are listed elsewhere or left out. Records with an inconclusive call do not appear. Active and inactive are the calls of the source. The call rests on the fitted dose curve; in most records, active means well fitted inhibition curve with a large enough effect; inconclusive means small, poorly fitted or top-dose-only effect; inactive means flat fitted curve, though single readings scatter.

What follows are compounds tested against ATP-dependent Clp protease proteolytic subunit (Bacillus subtilis (strain 168)) (UniProt P80244) (assay: qHTS Assay for Activators of ClpP: Hit Validation of Inhibitors). Settings: purified B. subtilis ClpP, FRET-FV substrate cleavage, 20 min; series mostly up to 57.5 µM; activity change, negative = inhibition: at the top concentration.
From the text: The Clp protease proteolytic subunit (ClpP) is the core unit of the Clp complex belonging to the peptidase family S14 that hydrolyzes protein into small peptides in the presence of ATP and magnesium. It is ubiquitously expressed and is the major protease in bacteria. […] Unlike common antibiotics that simply interfere with the essential enzyme activity, ADEP binding activates the ClpP core in the absence of the regulatory Clp-ATPases leading to uncontrolled proteolysis and eventually cell death. Activators binding to the docking site on ClpP can also block formation of the ClpXP and ClpA/C-P holoenzyme complexes interfering with the normal biological functions of ClpP and thus have the potential to become new anti-microbials. To identify activators of ClpP, a FRET based quenching reversal assay was developed using a purified B. subtilis ClpP and a decapeptide substrate (FRET-FV). The FRET-FV is tagged with a fluorescent molecule amino benzoic acid (donor) at the N-terminus and a nitrotyrosine quencher (acceptor) at the C-terminus. FRET-FV cleaves upon activation of ClpP with ADEP treatement and reverses the quenching effect of the nitrotyrosine causing an increase in fluorescence emission signal at 430nm. This assay was used to screen the Molecular Libraries Small Molecule Repository (MLSMR). NIH Molecular Libraries Probe Production Centers Network [MLPCN] NIH Chemical Genomics Center [NCGC] MLPCN Grant: MH095569 Assay Submitter (PI): Michael Maurizi, National Cancer Institute
Two and a half microL/well of purified enzyme solution (final concentrations 10 microg/mL B. subtilis ClpP in 100 mM Tris/HCl pH8, 100 mM KCl, 0.05% low protease BSA, 2.5% glycerol, 0.01% Tween-20 buffer) was dispensed into 1536-well assay plates (Greiner, black solid, medium-binding plates) with Aurora Discovery BioRAPTR Flying Reagent Dispenser (FRD, Beckton-Dickenson). Compound solution (23 nL) was transferred to the assay plate using Kalypsys pin tool equipped with a 1536-pin tool. One and a half microL/well substrate solution (final concentrations 3 microM FRET-FV substrate in 100 mM Tris/HCl pH8, 100 mM KCl, 0.05% low protease BSA, 2.5% glycerol, 0.01% Tween-20 buffer) was then added for a total of 4 microL final reaction volume. FRET signals at time 0 and after 20 min room temperature incubation were obtained using the PerkinElmer Envision plate reader with 320nm excitation and 430nm emission filters. Delta FRET value (Time 20 - Time 0) was calculated and normalized to the delta FRET value of positive control ADEP (5.8 microM final concentration) and negative control DMSO and no enzyme wells.
Further: nearly all actives have a fitted effect of over 70% in size.
On the % scale 0 is the no-effect control and ±100 the full control effect.

ATP-dependent Clp protease proteolytic subunit (Bacillus subtilis (strain 168)), sequence (P80244 whole entry, looked up): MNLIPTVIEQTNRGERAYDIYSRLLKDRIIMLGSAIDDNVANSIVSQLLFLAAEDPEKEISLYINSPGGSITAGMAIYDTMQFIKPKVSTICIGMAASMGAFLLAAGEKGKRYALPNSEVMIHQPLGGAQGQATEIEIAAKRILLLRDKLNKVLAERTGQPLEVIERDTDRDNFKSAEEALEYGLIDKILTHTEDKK

Potency, active:
CC(C)n1c(-c2cccs2)nc2ccccc21 21.7 µM, COc1ccccc1NC(=O)c1oc2ccccc2c1NC(=O)COc1ccccc1OC 21.7 µM, CCOc1ccc(-c2nnc(-c3ccco3)o2)cc1 21.7 µM, Fc1cc(F)c2nc(Nc3nc4c(F)cccc4s3)sc2c1 4.85 µM, CN(C(=O)c1cc2c(=O)n3ccccc3nc2s1)C1CCCCC1 13.7 µM, COc1ccc(CCNC(=O)c2ccc3c(c2)sc2nc(-c4ccc(C)cc4)cn23)cc1OC 27.3 µM, O=C(Nc1ccc2oc(-c3ccc4ccccc4c3)nc2c1)c1cccs1 10.9 µM, Cc1nc2sc(C)c(C)n2c(=O)c1S(=O)(=O)NCCc1ccc(Cl)cc1 24.3 µM, CCOC(=O)N1CCN(C(=O)c2ccc3nc4cc(Cl)ccc4c(=O)n3c2)CC1 27.3 µM, Cc1cccc(-c2oc3ccc(-c4ccc5c(c4)OCO5)cc3c2C#Cc2cncn2C)c1 24.3 µM, COc1ccccc1CNC(=O)c1ccccc1NC(=O)c1nsc2ccccc12 24.3 µM

Activity change, negative = inhibition, inactive:
CCCCn1c(=O)c2oc3ccccc3c2n(CC(=O)Nc2ccccc2OC)c1=O -3.85%, COc1ccc(CNC(=O)COC(=O)CCS(=O)(=O)c2ccc(C)cc2)cc1OC -0.566%, CCCCN(C)c1ccc([N+](=O)[O-])cc1 -1.43%, CCOc1ccc(-c2cc(C)n3nc(C(=O)Nc4ccc(C)c(C)c4)cc3n2)cc1 0.34%, COc1cc2[nH]c(=O)n(Cc3ccc(C(=O)NCc4ccc(C)cc4)cc3)c(=O)c2cc1OC -21.1%, CCN(CCCNC(=O)c1cc2c(=O)n(CC)c3ccccc3c2s1)Cc1ccccc1 -0.109%, Cc1cccc(NC(=O)c2nnn(CC(=O)Nc3ccc(C(C)C)cc3)c2N)c1C -4.1%
